# Reference: PubChem BioAssay
# Activity calls are given as the source filed them. Unless noted, how the calls were made is not given here.
# Columns and labels:
# [1] = compound effects on lung adenocarcinoma cell viability – A549, calcein-AM fluorescence, 48 h, basal, profiling panel (AID 1162); details: higher = more signal; further: test concentration not given here
# [2] = compound effects on differentiated 3T3-L1 adipocyte viability – cell-based, 3T3-L1 adipocytes, calcein-AM fluorescence, 48 h, basal, profiling panel (AID 1163); details: 3T3-L1 adipocytes viability, higher = more signal; further: test concentration not given here
# [3] = compound effects on hepatocellular carcinoma cell viability – HepG2, calcein-AM fluorescence, 48 h, basal, profiling panel (AID 1164); details: higher = more signal; further: test concentration not given here
# [4] = compound effects on multiple myeloma cell viability – MM1S, calcein-AM fluorescence, 48 h, basal, profiling panel (AID 1165); details: higher = more signal;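 further: viability of MM1S multiple myeloma cells under basal unstimulated conditions; test concentration not given here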
# [5] = calcein-AM signal in unstimulated myeloma cells – cell-based, calcein-AM fluorescence, 48 h, PK04 Diversity Set, profiling panel (AID 1166); details: RPMI8226 myeloma viability, higher = more signal;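 further: cells grown under basal conditions without added stimulus; test concentration not given here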
# [6] = JC-1 mitochondrial signal, unstimulated HepG2 cells – cell-based, JC-1 fluorescence, 24 h, 100 nL compound, profiling panel (AID 1167); details: HepG2 mitochondrial potential, higher = more signal; further: test concentration not given here
# [7] = JC-1 mitochondrial signal, unstimulated adipocytes – cell-based, JC-1 fluorescence, 3T3-L1 adipocytes, 24 h, 100 nL compound, profiling panel (AID 1168); details: JC-1 mitochondrial fluorescence, higher = more signal, called active from +8 up or from −8 down; further: test concentration not given here
# [8] = JC-1 mitochondrial signal, unstimulated myeloma cells – cell-based, JC-1 fluorescence, RPMI8226, 24 h, 100 nL compound, profiling panel (AID 1169); details: JC-1 mitochondrial potential fluorescence, higher = more signal; further: test concentration not given here
# [9] = JC-1 mitochondrial signal, unstimulated MM1S myeloma – cell-based, JC-1 fluorescence, 24 h, 100 nL compound, profiling panel (AID 1170); details: MM1S mitochondrial potential, higher = more signal; further: test concentration not given here
# [10] = resazurin metabolic signal in A549 cells – cell-based, resazurin fluorescence, 24 h, PK04 Diversity Set, profiling panel (AID 1171); details: A549 viability, higher = more signal, called active from +8 up or from −8 down; further: test concentration not given here
# [11] = resazurin metabolic signal in HepG2 cells – cell-based, resazurin fluorescence, 24 h, PK04 Diversity Set, profiling panel (AID 1172); details: HepG2 viability, higher = more signal; further: test concentration not given here
# [12] = budding yeast growth changes without added modifier – OD600, strain BY4716, 24 h, basal condition, primary screen (AID 1173); details: S. cerevisiae BY4716 growth, OD600, 24 h; higher = more signal, called active from +8 up or from −8 down
# [13] = viability profiling in MM1S myeloma cells – cell-based, resazurin fluorescence, basal, 24 h, PK04 Diversity Set, profiling panel (AID 1174); details: higher = more signal, called active from +8 up or from −8 down; further: test concentration not given here
# [14] = molecular target: Dihydroorotate dehydrogenase (quinone), mitochondrial (Plasmodium falciparum (isolate 3D7)) (UniProt Q08210); experiment: inhibition of P. falciparum DHODH – biochemical, C-terminal His tag, absorbance 600 nm, primary screen (AID 1175); details: PfDHODH enzyme, DCIP absorbance 600 nm; higher = more signal, called active from +8 up or from −8 down;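 further: recombinant parasite enzyme with a five histidine tag at its C terminus; test concentration not given here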
# [15] = inhibition of PAO1 biofilm formation – strain PAO1, LB-PBS medium, absorbance 600 nm, primary screen (AID 1176); further: test concentration not given here; details: P. aeruginosa PAO1 growth/biofilm, A600, 12 h; higher = more signal
# [16] = growth modulation of vineyard yeast isolate – strain RM11-1a, OD600, basal, 24 h, primary screen (AID 1177);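 further: cultures grown under basal conditions with no added stressor; test concentration not given here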; details: S. cerevisiae RM11-1a growth, OD600, 24 h; higher = more signal, called active from +8 up or from −8 down
# [17] = growth of efflux-deficient E. coli DRC39 – strain DRC39, OD650, 24 h, E. coli filamentation inducers, primary screen (AID 1178);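 further: growth measured as culture turbidity by optical density at 650 nm; test concentration not given here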; details: E. coli DRC39 acrAB, higher = more signal, called active from +8 up or from −8 down
# [18] = growth of efflux-deficient E. coli DRC39 – strain DRC39, OD650, 48 h, E. coli filamentation inducers, primary screen (AID 1179);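 further: screen aims at cell division blockers that make cells filament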; details: E. coli DRC39 delta-acrAB growth, higher = more signal, called active from +8 up or from −8 down
# [19] = viability profiling in RPMI8226 myeloma cells – cell-based, resazurin fluorescence, basal, 24 h, PK04 Diversity Set, profiling panel (AID 1180); details: higher = more signal;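 further: RPMI8826 multiple myeloma cell line at 5000 cells per well; test concentration not given here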
# [20] = molecular target: E3 ubiquitin-protein ligase XIAP (Homo sapiens) (UniProt P98170); experiment: small molecules binding XIAP protein – biophysical, small-molecule microarray, fluorescence 635 nm, primary screen (AID 1181); details: higher = more signal;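 further: score merges 667 nm emission and signal to noise over triplicate slides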
# Sequence of E3 ubiquitin-protein ligase XIAP (Homo sapiens) (P98170 whole entry, looked up): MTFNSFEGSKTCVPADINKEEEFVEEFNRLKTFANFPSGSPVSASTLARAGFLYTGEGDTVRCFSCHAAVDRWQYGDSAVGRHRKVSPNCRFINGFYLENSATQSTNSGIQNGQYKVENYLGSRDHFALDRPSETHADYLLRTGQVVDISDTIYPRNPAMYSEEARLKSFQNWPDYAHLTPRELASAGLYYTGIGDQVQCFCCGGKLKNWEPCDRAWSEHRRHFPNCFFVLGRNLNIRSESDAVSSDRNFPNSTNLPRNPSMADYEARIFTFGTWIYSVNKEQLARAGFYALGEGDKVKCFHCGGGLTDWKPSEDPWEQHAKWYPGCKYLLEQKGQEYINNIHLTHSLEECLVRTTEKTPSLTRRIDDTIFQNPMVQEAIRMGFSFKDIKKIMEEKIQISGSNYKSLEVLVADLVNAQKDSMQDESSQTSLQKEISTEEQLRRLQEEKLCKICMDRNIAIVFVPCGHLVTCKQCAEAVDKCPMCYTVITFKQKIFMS
# Sequence of Dihydroorotate dehydrogenase (quinone), mitochondrial (Plasmodium falciparum (isolate 3D7)) (Q08210 whole entry, looked up): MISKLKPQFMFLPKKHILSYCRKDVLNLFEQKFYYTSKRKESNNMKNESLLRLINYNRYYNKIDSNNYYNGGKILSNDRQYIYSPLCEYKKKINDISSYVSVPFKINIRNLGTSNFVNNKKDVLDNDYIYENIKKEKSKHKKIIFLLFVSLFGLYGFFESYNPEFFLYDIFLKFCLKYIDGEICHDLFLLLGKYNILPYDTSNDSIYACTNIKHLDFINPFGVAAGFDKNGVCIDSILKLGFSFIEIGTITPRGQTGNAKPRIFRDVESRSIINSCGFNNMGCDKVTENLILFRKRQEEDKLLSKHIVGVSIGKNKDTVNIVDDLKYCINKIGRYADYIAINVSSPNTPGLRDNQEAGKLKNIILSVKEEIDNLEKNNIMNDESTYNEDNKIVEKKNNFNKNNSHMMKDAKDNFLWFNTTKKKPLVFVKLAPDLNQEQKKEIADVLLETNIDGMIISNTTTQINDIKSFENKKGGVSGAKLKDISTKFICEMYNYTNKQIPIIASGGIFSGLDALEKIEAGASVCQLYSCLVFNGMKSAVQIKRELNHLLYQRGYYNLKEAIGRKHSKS
Compound,z-score [1],z-score [2],z-score [3],z-score [4],z-score [5],z-score [6],z-score [7],z-score [8],z-score [9],z-score [10],z-score [11],z-score [12],z-score [13],composite z-score [14],z-score [15],z-score [16],z-score [17],z-score [18],z-score [19],composite z-score [20]
CCOC(=O)C1=C[C@@H](CC)N(S(=O)(=O)c2ccc(C)cc2)[C@H]1c1ccccc1,-0.934,-0.167,-0.342,-0.922,-1.37,-0.378,-1.31 (inactive),0.649,-0.894,1.46 (inactive),-0.203,1.21 (inactive),-0.666 (inactive),-0.157 (inactive),0.325 (inactive),0.501 (inactive),-0.823 (inactive),-0.604 (inactive),-1.05,0.289
CC(C)(C)N1CC=CC23O[C@@H]4C=CCOC(=O)[C@@H]4[C@H]2C(=O)N(CCCCCO)[C@@H]3C1=O (stereo not given in full),-0.52,0.468,-0.542,-0.341,0.606,-0.667,-0.173 (inactive),0.828,0.388,-1.08 (inactive),-0.308,0.285 (inactive),-0.728 (inactive),-0.0531 (inactive),0.0962 (inactive),-0.0325 (inactive),-1.09 (inactive),-1.2 (inactive),-0.867,0.333
CN1C(=O)C2C(C1=O)C1C=C(CCCO)C2C(c2cccs2)N1C (stereo not given),0.0141,-0.388,0.174,1.59,0.664,0.699,0.617 (inactive),0.257,-0.852,-0.396 (inactive),-0.341,-0.37 (inactive),-0.739 (inactive),-1.36 (inactive),-0.146 (inactive),0.185 (inactive),0.469 (inactive),0.742 (inactive),-0.626,-0.412
Cc1ccc(S[C@]2(C(=O)NCCN3CCOCC3)CC(=O)N(Cc3cc(C(F)(F)F)cc(C(F)(F)F)c3)[C@@H]2c2ccc(CO)cc2I)cc1,0.356,0.712,-0.554,-2.1,-1.92,-0.168,-0.227 (inactive),-0.2,-1.57,0.36 (inactive),1.21,-5.83 (inactive),-2.06 (inactive),-0.483 (inactive),-0.407 (inactive),-2.09 (inactive),0.106 (inactive),1.09 (inactive),-2.33,-0.419
O=C1O[C@@H](c2ccccc2)[C@@H](c2ccccc2)N2[C@@H](c3ccc(O)cc3)[C@]3(C(=O)Nc4ccc(C#CC5(O)CCCCCC5)cc43)[C@@H](C(=O)N3CCCCCCC3)[C@H]12,0.476,0.49,1.04,0.0939,-1.34,-1.36,0.076 (inactive),-0.764,-0.664,-0.314 (inactive),0.366,-0.479 (inactive),-0.895 (inactive),0.916 (inactive),1.89 (inactive),0.141 (inactive),-0.284 (inactive),0.38 (inactive),-0.884,0.479
CN1C=C(C(=O)OCCS(C)(=O)=O)C(C(=O)OCCS(C)(=O)=O)=CC(CCCO)=CC1C1CC1 (stereo not given),-0.731,0.197,1.23,0.509,0.535,0.838,0.448 (inactive),0.326,-1.09,0.129 (inactive),0.427,-2.11 (inactive),-0.16 (inactive),-1.23 (inactive),-0.353 (inactive),-0.558 (inactive),1.38 (inactive),1.29 (inactive),0.0101,-0.366
C=CCNC(=O)[C@H]1[C@@H]2C(=O)O[C@@H](c3ccccc3)[C@@H](c3ccccc3)N2[C@@H](c2ccc(O)cc2)[C@]12C(=O)N(C(=O)OCCOC)c1ccc(C#CCCO)cc12,1.07,0.482,0.802,-0.0589,0.233,0.0998,0.541 (inactive),-1.07,0.45,-0.319 (inactive),-0.37,-0.385 (inactive),0.695 (inactive),1.12 (inactive),0.104 (inactive),0.681 (inactive),0.261 (inactive),0.69 (inactive),0.665,-0.272
CCCC[C@@H]1C[C@H]1[C@@H](NC(=O)c1ccc(-c2ccccc2)cc1)c1ccc(-c2ccccc2)cc1,-1.78,0.441,-0.997,-2.17,-2.33,-0.922,-0.949 (inactive),0.196,-0.391,0.719 (inactive),0.543,-0.498 (inactive),-0.271 (inactive),-1.12 (inactive),0.315 (inactive),0.0066 (inactive),-0.836 (inactive),-1.19 (inactive),-0.0454,0.359
O=C1N(CCS(=O)(=O)c2ccccc2)Cc2ccccc2C[C@]12N=C(c1ccc(OCCCO)cc1)O[C@@H]2c1ccccc1,1.82,1.36,1.17,0.835,-0.962,-0.589,0.603 (inactive),-1.08,0.309,-3.17 (inactive),-1.08,1.07 (inactive),-2.68 (inactive),-1.48 (inactive),0.0658 (inactive),1.52 (inactive),-0.0937 (inactive),1.28 (inactive),-1.99,0.0191
[N-]=[N+]=NCc1ccccc1C[C@@]1(C(=O)NCC(O)CO)N=C(c2ccc(OCCCO)cc2)O[C@@H]1c1ccccc1CN=[N+]=[N-] (stereo not given in full),-1.05,0.208,-0.0726,-1.4,-2.2,-0.382,-1.04 (inactive),-0.762,-0.737,-0.2 (inactive),0.376,-0.247 (inactive),-1.3 (inactive),0.34 (inactive),2.33 (inactive),0.0651 (inactive),0.322 (inactive),-0.0665 (inactive),-1.03,-0.377
C=CCNC(=O)[C@@H]1[C@H]2C(=O)O[C@H](c3ccccc3)[C@H](c3ccccc3)N2[C@H](c2ccc(O)cc2)[C@@]12C(=O)N(C(=O)OCCOC)c1ccccc12,0.231,2.01,0.0902,-0.549,-1.52,-0.338,0.951 (inactive),0.104,-0.0916,0.425 (inactive),0.09,0.57 (inactive),0.177 (inactive),-0.186 (inactive),0.817 (inactive),1.01 (inactive),-0.233 (inactive),-0.33 (inactive),0.209,-0.17
CCOc1cc(C(O)C2C=CC3C(=O)N(c4ccccc4)C(=O)C3N2Nc2ccc([N+](=O)[O-])cc2)ccc1O (stereo not given),-0.499,-0.742,-0.527,0.162,-0.223,-2.36,-2.03 (inactive),-0.459,-0.908,-0.373 (inactive),-0.506,-0.571 (inactive),-0.669 (inactive),0.377 (inactive),0.878 (inactive),-0.864 (inactive),-0.763 (inactive),-0.709 (inactive),-0.901,-0.127
CC(C)C[C@@H]1NC(=O)[C@@H]2C[C@H](C(=O)NCCCCCC[N+](C)(C)C)[C@H](c3ccc(O)cc3)N2C1=O,-0.633,-0.77,0.145,0.305,0.996,-0.595,0.566 (inactive),-0.815,-0.39,0.0131 (inactive),-0.219,0.54 (inactive),0.181 (inactive),0.191 (inactive),-0.282 (inactive),1.11 (inactive),0.487 (inactive),0.62 (inactive),0.0176,-0.0056
COCCOC(=O)N1C(=O)[C@@]2(c3cc(C#CCNC(N)=O)ccc31)[C@H](C(=O)N1CCN(c3ncccn3)CC1)[C@H]1C(=O)O[C@H](c3ccccc3)[C@H](c3ccccc3)N1[C@@H]2c1ccccc1OCCO,-0.246,1.24,-0.539,-0.648,-0.876,-1.43,1.29 (inactive),-1.09,-1.04,1.02 (inactive),0.841,2.3 (inactive),0.0815 (inactive),0.373 (inactive),0.669 (inactive),3.47 (inactive),0.559 (inactive),-0.438 (inactive),0.147,0.0611
O=C(O)[C@@]1(Cc2ccccc2)N=C(c2ccc(OCCCO)cc2)O[C@H]1c1ccccc1,0.83,-0.664,-0.235,0.275,0.237,0.628,1.29 (inactive),-0.182,-0.558,0.575 (inactive),0.712,-1.12 (inactive),0.551 (inactive),1.22 (inactive),-0.692 (inactive),0.291 (inactive),0.24 (inactive),1.34 (inactive),0.655,-0.0095
CC(C)N1C(=O)[C@@]2(c3ccc([N+](=O)[O-])cc3)CC(=O)N(CC34CC5CC(CC(C5)C3)C4)[C@@H]2c2ccc(CO)cc21,0.192,-1.22,1.36,0.496,0.13,0.396,0.888 (inactive),-0.361,-0.512,-0.695 (inactive),-0.0685,0.601 (inactive),-1.02 (inactive),-4.98 (inactive),-0.0902 (inactive),0.156 (inactive),0.101 (inactive),0.0457 (inactive),-0.629,-0.0224
COc1ccc(C(O)C2C=CC3C(=O)N(C)C(=O)C3N2Nc2ccccc2)cc1OCc1ccccc1 (stereo not given),-0.433,-0.621,-0.269,-0.23,-0.427,-1.7,-0.989 (inactive),0.324,0.0666,1.88 (inactive),0.043,-12.9 (active),-0.157 (inactive),0.669 (inactive),1.03 (inactive),1.17 (inactive),-1.02 (inactive),-1.05 (inactive),-0.543,0.209
CC(C)C(O)C1C=CC2C(=O)N(c3ccccc3)C(=O)C2N1Nc1ccc(C#N)cc1 (stereo not given),-0.777,-0.289,-0.114,-0.0628,-1.15,-0.421,-1.47 (inactive),-0.775,-0.44,-0.796 (inactive),-1.45,-2.14 (inactive),-1.66 (inactive),-1.02 (inactive),1.11 (inactive),-0.0111 (inactive),-0.718 (inactive),0.0323 (inactive),-0.47,0.0073
